The results in this text go back to PubChem BioAssay (NCATS).

Inconclusive results are not listed. A number with no mark means an inactive call. Active and inactive are the calls of the source. Unless noted, calls come from the whole dose curve.

Assay [1] is described as follows: qHTS for Inhibitors of the Functional Ribonucleoprotein Complex (vRNP) of Lassa (LASV) Arenavirus: LASV Primary Screen - GLuc reporter signal (AID 1347082; calls by dose curve; tested in HEK293 reporter line; note: nearly all actives have a fitted effect of over 60% in size).
Assay [2] in a line: qHTS for Inhibitors of the Functional Ribonucleoprotein Complex (vRNP) of Lassa (LASV) Arenavirus: Viability assay - alamar blue signal for LASV Primary Screen (AID 1347083; calls by dose curve; tested in HEK293 reporter line; note: nearly all actives have a fitted effect of over 80% in size).
Assay [3] in a line: qHTS for Inhibitors of the Functional Ribonucleoprotein Complex (vRNP) of Lymphocytic Choriomeningitis Arenaviruses (LCMV): Viability assay - alamar blue signal for LCMV Primary Screen (AID 1347085; calls by dose curve; tested in HEK293 reporter line; note: nearly all actives have a fitted effect of over 80% in size). In general terms: In qHTS, concentration-response curves come from the screen itself.
The target in assay [4] is Nucleoprotein (Lymphocytic choriomeningitis virus (strain Armstrong)) (UniProt P09992). In words: qHTS for Inhibitors of the Functional Ribonucleoprotein Complex (vRNP) of Lymphocytic Choriomeningitis Arenaviruses (LCMV): LCMV Primary Screen - GLuc reporter signal (AID 1347086). Note: nearly all actives have a fitted effect of over 70% in size.
Chain of Nucleoprotein (Lymphocytic choriomeningitis virus (strain Armstrong)) (P09992 whole entry, looked up): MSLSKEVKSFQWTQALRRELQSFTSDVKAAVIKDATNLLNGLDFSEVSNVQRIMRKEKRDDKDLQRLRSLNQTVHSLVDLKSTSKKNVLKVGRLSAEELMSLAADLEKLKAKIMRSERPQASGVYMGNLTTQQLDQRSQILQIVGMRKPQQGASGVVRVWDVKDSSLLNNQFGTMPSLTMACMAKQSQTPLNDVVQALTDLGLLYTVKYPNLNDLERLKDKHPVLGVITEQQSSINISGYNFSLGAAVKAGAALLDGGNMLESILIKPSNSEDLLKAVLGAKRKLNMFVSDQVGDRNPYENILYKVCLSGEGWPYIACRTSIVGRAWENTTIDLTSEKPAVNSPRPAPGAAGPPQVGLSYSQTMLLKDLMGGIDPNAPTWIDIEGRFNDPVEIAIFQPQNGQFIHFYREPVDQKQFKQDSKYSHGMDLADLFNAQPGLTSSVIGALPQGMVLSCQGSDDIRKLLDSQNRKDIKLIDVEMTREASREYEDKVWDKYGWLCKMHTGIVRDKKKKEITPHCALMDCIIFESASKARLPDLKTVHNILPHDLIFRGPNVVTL
Potency is the fitted concentration of half-maximal effect.

For the compound `c1ccc2nc(-c3ccc4c(c3)OCO4)ccc2c1`, the Potency result in assay [1], in assay [2], in assay [3] and in assay [4] was “inactive” in each case.
Consider `C/C(=C/CCC(C)[C@H]1CC[C@@]2(C)C3=C(CC[C@]12C)[C@@]1(C)CCC(=O)C(C)(C)[C@@H]1CC3)C(=O)O` (stereo not given in full), for which the Potency result in assay [1], in assay [2], in assay [3] and in assay [4] was “inactive” each time.
Turning to `CCCC(=O)OCC`, the Potency entry in assay [1], in assay [2], in assay [3] and in assay [4] was “inactive” each time.
As to `Cc1ccc2oc3ccccc3c(=O)c2c1`, the Potency result in assay [1], in assay [2], in assay [3] and in assay [4] was “inactive” each time.
With `COc1cc2nc3occc3c(OC)c2cc1OC`, the Potency result in assay [1], in assay [2], in assay [3] and in assay [4] was “inactive” throughout.
In the case of `CCC(=O)NC[C@H](Cc1ccc(OCCc2nc(-c3ccccc3)oc2C)cc1)NC(C)=CC(=O)c1ccc(C(F)(F)F)cc1`, the Potency entry in assay [1], in assay [2], in assay [3] and in assay [4] was “inactive” throughout.
Take `C=CCCC[C@@H]1OC(=O)CNC(=O)C([C@@H](C)CC)NC(=O)[C@@H]2CCCN2C(=O)C([C@@H](C)CC)OC(=O)[C@H](Cc2ccccc2)N(C)C(=O)[C@H](C(C)C)NC(=O)C1(C)C` (stereo not given in full): the Potency entry in assay [1], in assay [2], in assay [3] and in assay [4] was “inactive” throughout.
Consider `C[N+]1([O-])[C@@H]2Cc3cc4c(cc3[C@@H]1Cc1cc3c(cc12)OCO3)OCO4` (stereo not given in full), for which the Potency entry in assay [1], in assay [2], in assay [3] and in assay [4] was “inactive” in each case.
With `Cc1coc2c1C(=O)C(=O)c1c-2ccc2c(C)cccc12`, the Potency result in assay [1], in assay [2], in assay [3] and in assay [4] was “inactive” each time.
On to `C#C[C@]1(O)CC[C@H]2[C@@H]3CCC4=Cc5oncc5CC4(C)[C@H]3CCC21C` (stereo not given in full), for which the Potency entry in assay [1], in assay [2], in assay [3] and in assay [4] was “inactive” each time.
As to `COc1c2c(c3c(c1OC)c(=O)c1ccccc1n3C)OCO2`, the Potency result in assay [1], in assay [2], in assay [3] and in assay [4] was “inactive” each time.
With `O=C1N[C@@H](Cc2cnc[nH]2)C(=O)N2CCC[C@@H]12`, the Potency entry in assay [1], in assay [2], in assay [3] and in assay [4] was “inactive” throughout.
As to `COc1ccc(CC2c3cc(OC)c(OC)cc3CCN2C)cc1O` (stereo not given), the Potency entry in assay [1], in assay [2], in assay [3] and in assay [4] was “inactive” each time.
As for `CCCCCCCCOC(C)=O`, the Potency result in assay [1], in assay [2], in assay [3] and in assay [4] was “inactive” throughout.
`O=c1ccc2ccc(O[C@@H]3O[C@H](CO)[C@@H](O)[C@H](O)[C@H]3O)c(O)c2o1`: the Potency entry in assay [1], in assay [2], in assay [3] and in assay [4] was “inactive” throughout.
In the case of `C=CCNC1=C2C[C@@H](C)C[C@H](OC)[C@@H](O)[C@@H](C)C=C(C)[C@H](OC(N)=O)[C@@H](OC)C=CC=C(C)C(=O)NC(=CC1=O)C2=O`, the Potency was 8.63 µM (active) in assay [1], 6.85 µM (active) in assay [2], 15.3 µM (active) in assay [3] and 4.32 µM (active) in assay [4].
Regarding `C=CC(C)(C)O[C@@H]1O[C@H](CO)[C@@H](O)[C@H](O)[C@H]1O`, the Potency result in assay [1], in assay [2], in assay [3] and in assay [4] was “inactive” each time.
As for `CC1CC(C)C(=O)C1=O` (stereo not given), the Potency result in assay [1], in assay [2], in assay [3] and in assay [4] was “inactive” throughout.
With `COC(=O)c1c(C)cc(O)c(C=O)c1O`, the Potency result in assay [1], in assay [2], in assay [3] and in assay [4] was “inactive” in each case.
In the case of `CC1=CC2OC3CC4OC(=O)C=CC=CC(C(C)O)OCC(O)C5(C)OC5C(=O)OCC2(CC1O)C4(C)C31CO1` (stereo not given), the Potency entry in assay [1], in assay [2], in assay [3] and in assay [4] was “inactive” each time.
On to `CC1=CC(=O)[C@H]2C[C@@H]1C2(C)C`, for which the Potency entry in assay [1], in assay [2], in assay [3] and in assay [4] was “inactive” each time.
As to `CC12C=CC(=O)C=C1CCC1C2CCC2(C)C(C(=O)CO)CCC12` (stereo not given), the Potency result in assay [1], in assay [2], in assay [3] and in assay [4] was “inactive” throughout.
For the compound `O=Cc1cc2ccccc2o1`, the Potency result in assay [1], in assay [2], in assay [3] and in assay [4] was “inactive” in each case.
As for `COc1cc(O)c(C(C)=O)c2c1C=CC(C)(C)O2`, the Potency result in assay [1], in assay [2], in assay [3] and in assay [4] was “inactive” in each case.
As for `C=C1CCC2C(C)(C)[C@@H](O)CC[C@@]2(C)[C@@H]1COc1ccc2ccc(=O)oc2c1` (stereo not given in full), the Potency result in assay [1], in assay [2], in assay [3] and in assay [4] was “inactive” throughout.
For `CN1CCCC1`, the Potency result in assay [1], in assay [2], in assay [3] and in assay [4] was “inactive” each time.
With `C[C@H](NCc1ccc2c(c1)nc(NC(=O)c1ccc(-c3cn[nH]c3)s1)n2CCc1ccccc1)C(C)(C)C`, the Potency in assay [1] was 10.9 µM (active); in assay [2], 6.11 µM (active); in assay [3] it was 12.2 µM (active); in assay [4], 17.2 µM (active).
On to `CC(C)NC[C@@H](C(=O)N1CCN(c2ncnc3c2[C@H](C)C[C@H]3O)CC1)c1ccc(Cl)cc1`, for which the Potency was 0.968 µM (active) in assay [1], 0.243 µM (active) in assay [2], 0.485 µM (active) in assay [3] and 0.863 µM (active) in assay [4].
In the same order, the values of `CCC(C)SSC(C)CC` (stereo not given) are “inactive”, “inactive”, “inactive” and “inactive”.
As for `CCCCCc1cccc(=O)o1`, the Potency entry in assay [1], in assay [2], in assay [3] and in assay [4] was “inactive” in each case.
